CtBP-E1A blk – CtBP/E1A binding inhibition; 340,000 tested, 0.49% active; activity change, % (test concentration not listed); AlphaScreen GST-E1A/His-CtBP binding, 1536-well; hits give low values; in the data active means activity change below about -65%; inconclusive means mostly about -30% to -63%; further: on the % scale 0 is the no-effect control and ±100 the full control effect
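Homogeneous bead-based format: GST-tagged E1A captured on glutathione donor beads, His-tagged CtBP on nickel acceptor beads; compounds precede bead addition by 2 h at 37 °C.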
HP1b chromo inh – blocks HP1-beta chromodomain binding to methylated histone tails | Potency, µM (top dose mostly 114 µM), inactives show at the highest dose activity change, negative = inhibition, actives largely listed as inhibitors | AlphaScreen HP1-beta / biotin-H3K9me3 peptide binding | 390,000 tested, 0.56% active | P83916; further: potency means the concentration at half of the fitted maximal effect; nearly all actives have a fitted effect of over 70% in size
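Compound inhibition of the preformed complex between 50 nM HP1-beta and 50 nM biotinylated H3K9me3 peptide was read by AlphaScreen. Buffer was PBS pH 7.4 with 0.01% Tween-20. Incubations ran 30 min at room temperature, with 10 ug/mL donor/acceptor beads.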
TDP1 block – inhibitors of human tyrosyl-DNA phosphodiesterase TDP1; recombinant TDP1, AlphaScreen DNA substrate cleavage; Q9NUW8; Potency, µM (doses to about 130 µM), for inactives: top-dose activity change, negative = inhibition, most hits filed as inhibitors; 350,000 tested, 0.28% active; further: potency means the concentration at half of the fitted maximal effect; on the % scale 0 is the no-effect control and ±100 the full control effect; nearly all actives have a fitted effect of over 40% in size
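Recombinant E. coli-expressed Tdp1 (1 nM) preincubated with compound 15 min at RT, then 5'-biotin/3'-phosphotyrosine-FITC DNA substrate (15 nM) added for 5 min. AlphaScreen beads (10 ug/ml) added, 10 min RT; tyrosine-FITC cleavage read as signal loss.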
BAZ2B block – blocks human BAZ2B | AlphaScreen BAZ2B-H3K14Ac peptide displacement | Potency, µM (doses to about 114 µM), inactives show at the highest dose activity change, negative = inhibition, usual class: inhibitors | 360,000 tested, 4.4% active | AID 504333; further: potency means the concentration at half of the fitted maximal effect; on the % scale 0 is the no-effect control and ±100 the full control effect; nearly all actives have a fitted effect of over 60% in size
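In this displacement format the biotinylated H3(5-23) peptide acetylated at Lys14 serves as ligand at 50 nM, with BAZ2B at 50 nM in PBS pH 7.4 containing 0.01% Tween-20. Donor and acceptor beads are 10 ug/mL final.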
Six1-Eya2 blk – Six1/Eya2 interaction inhibition. activity change, % (no concentration beside the values). Q15475+O00167. AlphaScreen GST-Six1/His-Eya2 binding, biochemical; hits give low values. 360,000 tested, 0.56% active. AID 651725; in the data active means activity change below about -65%; inconclusive means mostly about -30% to -63%; further: on the % scale 0 is the no-effect control and ±100 the full control effect
Target sequence (O00167 whole entry, looked up): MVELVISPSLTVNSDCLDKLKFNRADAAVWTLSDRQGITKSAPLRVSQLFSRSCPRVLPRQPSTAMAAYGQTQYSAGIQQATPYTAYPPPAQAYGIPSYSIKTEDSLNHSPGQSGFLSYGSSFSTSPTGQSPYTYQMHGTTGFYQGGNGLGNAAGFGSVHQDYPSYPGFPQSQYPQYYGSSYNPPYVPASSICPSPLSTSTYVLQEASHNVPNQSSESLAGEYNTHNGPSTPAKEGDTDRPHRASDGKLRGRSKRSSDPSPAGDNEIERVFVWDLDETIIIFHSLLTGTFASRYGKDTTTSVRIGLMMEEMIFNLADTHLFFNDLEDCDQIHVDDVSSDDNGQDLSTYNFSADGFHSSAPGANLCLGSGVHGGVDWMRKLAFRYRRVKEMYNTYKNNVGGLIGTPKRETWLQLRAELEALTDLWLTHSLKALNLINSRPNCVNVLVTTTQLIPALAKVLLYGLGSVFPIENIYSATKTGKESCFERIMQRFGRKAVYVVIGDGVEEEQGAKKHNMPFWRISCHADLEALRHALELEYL
Target sequence (Q15475 whole entry, looked up): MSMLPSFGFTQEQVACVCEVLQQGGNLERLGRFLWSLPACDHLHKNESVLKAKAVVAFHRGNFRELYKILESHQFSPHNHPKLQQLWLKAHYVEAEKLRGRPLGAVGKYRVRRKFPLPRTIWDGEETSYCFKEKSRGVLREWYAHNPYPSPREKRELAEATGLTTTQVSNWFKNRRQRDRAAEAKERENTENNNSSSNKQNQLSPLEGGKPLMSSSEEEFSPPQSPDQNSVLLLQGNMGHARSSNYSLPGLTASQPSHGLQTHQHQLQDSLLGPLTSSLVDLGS
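Compounds are tested against tagged Six1 and Eya2 proteins bridged by glutathione donor and nickel acceptor beads; after a one-hour incubation at 37 °C without light, AlphaScreen emission is recorded.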
JMJD2A Tudor inh – inhibitors of human JMJD2A Tudor domain. 390,000 tested, 4.4% active. O75164. Potency, µM (top dose mostly 114 µM), without a hit: at the top dose activity change, negative = inhibition, usual class: inhibitors. AlphaScreen JMJD2A-Tudor / H3K4me3 peptide binding; further: potency means the concentration at half of the fitted maximal effect; on the % scale 0 is the no-effect control and ±100 the full control effect; nearly all actives have a fitted effect of over 50% in size
* hit, by the source's call; i = inactive; ? = inconclusive; · = not tested or not shown; [ ] = dose if it differs, or a comment. A selection: hits, their analogues and other compounds. The true share with any hit is near 5.3%. Unless noted, the call rests on the fitted dose curve; in most records, active means well fitted inhibition curve with a large enough effect; inconclusive means small, poorly fitted or top-dose-only effect; inactive means no such curve, though single readings can be large or run the other way.

SMILES | CtBP-E1A blk | HP1b chromo inh | TDP1 block | BAZ2B block | Six1-Eya2 blk | JMJD2A Tudor inh
O=[N+]([O-])c1cccnc1SCc1ccccc1 | -23 | 35µM* | · | 32µM* | -20 | 14µM*
Nc1c[n+](N2CCOCC2)no1 | · | · | 10% | · | · | ·
CCOC(=O)C(CC(=O)O)NCc1ccco1 (stereo unspecified) | 8 | 4% | 8% | -5% | 4 | 18µM*
CN1c2ccsc2/C(=N/Nc2ccc(F)cc2)CS1(=O)=O | -13 | ? | 9% | ? | -5 | 25µM*
COc1cc2cc(-c3ccc(O)cc3O)nc(C)c2cc1OC | -86* | 1% | · | ? | ? | -11%
CCN1/C(=C2\C(=O)N(C)C(=S)N2c2ccccc2)C=Cc2ccccc21 | ? | ? | 5% | 40µM* | -22 | -29%
COc1ccccc1/C=N\Nc1ccccc1[N+](=O)[O-] | 0 | 13µM* | · | 3.2µM* | -19 | 8.9µM*
Cc1cc(C(=O)O)ccc1-c1ccc(/C=C2\SC(=O)N(CC(=O)Nc3ccc4c(c3)OCO4)C2=O)o1 | · | · | 8.9µM* | 18µM* | · | ·
c1cncc(-c2nc(-c3ccc4c(c3)OCO4)cs2)c1 | -19 | 20% | -2% | -8% | -11 | -28%
O=C(c1ccccc1)c1ccc(Oc2ccc([N+](=O)[O-])cc2[N+](=O)[O-])cc1 | 0 | ? | · | · | -8 | 7.1µM*
Cc1cc2nc(-c3ccc(Br)cc3)cc(C(F)(F)F)n2n1 | · | 7% | · | 10% | · | -2%
COc1ccc(CCn2c(=S)[nH]c(=O)c3nccnc32)cc1OC | · | 14% | 0% | · | · | -12%
CCn1c(=O)cc(SCC(=O)NCCc2cccc(C)c2)c2ccccc21 | · | 18% | 0% | -15% | · | -10%
Cc1ccccc1CN1CCCN(CC(=O)Nc2ccc3c(c2)OCCO3)S1(=O)=O | · | -3% | 4% | -20% | · | -19%
CC(=NNC(=O)c1cccc(S(=O)(=O)N2CCCC2)c1)c1ccccc1 | 0 | 30% | -4% | · | 13 | 2%
CCC(C)Sc1cccc(-c2nc3cnccn3c2NC2CCCCC2)c1 (stereo unspecified) | 37 | 97% | -9% | · | 27 | -4%
CCc1cccc(NC(=O)COC(=O)c2cn(CC)c3nc(C)ccc3c2=O)c1 | · | 57% | 0% | 3% | · | -17%
COc1ccc(-n2nc3cc(C)c(NC(=O)c4ccc(-c5ccc(Cl)cc5)o4)cc3n2)cc1 | · | 14% | 1%[12.3 µM] | 4% | · | -17%
c1cc2c3c(cccc3c1)NC1(CCC3(CC1)Nc1cccc4cccc(c14)N3)N2 | · | ? | 11% | 28µM* | ? | 50µM*
CCc1ccc(CN(C(=O)c2ccco2)C2CCS(=O)(=O)C2)cc1 (stereo unspecified) | 7 | 12% | · | 2% | 0 | 22µM*
O=C(O)c1cccnc1SCc1ccc([N+](=O)[O-])cc1 | · | 63% | · | -6% | 1 | 2%
Cc1[nH]n(-c2ccccc2)c(=S)c1C=Nc1cccc([N+](=O)[O-])c1 | 0 | -72% | 6% | 22µM* | 1 | 2.5µM*
CC(=O)c1cc(O)c2ccccc2c1O | · | ? | 10% | 45µM* | -26 | 56µM*
CCOC(=O)c1cccc(NC(=O)CCc2c(C)nn(-c3ccc(N4CCOCC4)nn3)c2C)c1 | · | 16% | 3% | -21% | · | -21%
COc1ccc(C(=O)NC(=S)NNC(=O)c2ccccc2O)cc1 | -12 | 20% | · | 4% | -92* | -18%
SMILES | CtBP-E1A blk | HP1b chromo inh | TDP1 block | BAZ2B block | Six1-Eya2 blk | JMJD2A Tudor inh
Cc1ccsc1/C=N/n1c(-c2ccccn2)n[nH]c1=S | ? | 32% | -3% | 8.9µM* | -78* | 3.2µM*
O=C(NCc1ccccc1Cl)c1cnc2sc(N3CCCCC3)nn2c1=O | · | -15% | 3% | 3% | · | -14%
O=C(CN1C(=O)CCC1=O)Nc1nc(-c2ccc3ccccc3c2)cs1 | 2 | 19% | 6% | -16% | -6 | -7%
Cc1cc(C)c(NC(=O)CN2C(=O)CCSc3ccc(S(=O)(=O)N4CCCC4)cc32)c(C)c1 | · | 2%[57 µM] | 2% | -7% | · | -17%
CC(/C=C1\SC(=S)N(NS(=O)(=O)c2ccccc2)C1=O)=C\c1ccccc1 | -9 | -20% | · | 45µM* | -5 | ?
CCc1cccc(-n2nnc(-c3nsc(NC(=O)c4cccc(OC)c4)n3)c2C)c1 | · | 21% | 3% | -1% | · | -6%
CN(/N=C/c1ccc2c(c1)OCO2)c1ccccc1 | -21 | -31% | 2% | 28µM* | ? | ?
COc1ccc(C(=O)Nc2ccccc2C(=O)OCc2cc(=O)n3c4c(sc3n2)CCCC4)cc1 | · | 11% | 4% | -5% | · | -6%
CCN1CCN(C(=O)Nc2ccccc2OC)CC1 | 2 | ? | -12% | 28µM* | 0 | 2.2µM*
COc1ccccc1NC(=O)CSc1ccc(-c2ccccn2)nn1 | -90* | 23% | 1% | 3.2µM* | -89* | 3.5µM*
CCC(C)NC(=O)C1=CC(c2ccc3c(c2)OCO3)=NS(=O)(=O)N1C (stereo unspecified) | · | 50% | 11% | -9% | · | -4%
CCOC(=O)C1CCN(CC(=O)N2C(C)CCCC2C)CC1 (stereo unspecified) | 4 | 45µM* | -11% | 50µM* | 4 | 5µM*
CCCNS(=O)(=O)c1cc(CN2C(=O)c3cccnc3C2=O)ccc1OC | -10 | 8% | · | ? | -4 | 89µM*
O=C(O)Cn1cc(/C=N/NC(=O)c2cc3cc(Br)ccc3o2)c2ccccc21 | -16 | 43% | · | 50µM* | -27 | 7%
O=C(c1cccc([N+](=O)[O-])c1)N1CCN(CCc2ccncc2)CC1 | · | 37% | -1% | 3% | · | 2%
Cc1cc(NC2CCCCC2)nc(-c2ccccc2O)n1 | 16 | ? | ? | 56µM* | 12 | 7.9µM*
CCOC(=O)c1noc2nc(C)n(CC(=O)Nc3cc(Cl)ccc3OC)c(=O)c12 | · | 23%[57 µM] | 3% | -3% | · | -18%
CCOC(=O)C1=C(C)N(c2ccc(OC)cc2)C(=O)/C1=C\c1cccs1 | -6 | -3% | 5% | ? | -27 | -31%
Cc1cc(=O)[nH]c(/N=C(\N)Nc2cccc3ccccc23)n1 | 15 | 15% | · | 56µM* | 1 | ?
N#Cc1nc(-c2ccccc2)oc1N1CCCCC1 | -7 | -19% | 2% | -33% | -6 | -16%

Compound activity from PubChem BioAssay.
